# An excerpt weighted towards active compounds, which were near 2.4% of everything screened.
# ASK1 primary = human ASK1 kinase inhibition, primary screen; actives 0.99% (n = 22,000); AlphaScreen MKK6 phosphorylation by ASK1, luminescence; Q99683; AID 1159602; inhibition, % at 7.44 µM; in the data active = inhibition above about 35%;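 also: 0% = median of compound wells and 100% = no enzyme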
# ULK1 inh = inhibitors of human ULK1 kinase; O75385; AlphaScreen Atg13 phosphorylation by ULK1, luminescence; inhibition, % at 5.96 µM; actives 1.9% (n = 30,000); in the data active = inhibition above about 43%;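 also: 0% = median of compound wells and 100% = no enzyme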
# Target sequence (O75385 whole entry, looked up): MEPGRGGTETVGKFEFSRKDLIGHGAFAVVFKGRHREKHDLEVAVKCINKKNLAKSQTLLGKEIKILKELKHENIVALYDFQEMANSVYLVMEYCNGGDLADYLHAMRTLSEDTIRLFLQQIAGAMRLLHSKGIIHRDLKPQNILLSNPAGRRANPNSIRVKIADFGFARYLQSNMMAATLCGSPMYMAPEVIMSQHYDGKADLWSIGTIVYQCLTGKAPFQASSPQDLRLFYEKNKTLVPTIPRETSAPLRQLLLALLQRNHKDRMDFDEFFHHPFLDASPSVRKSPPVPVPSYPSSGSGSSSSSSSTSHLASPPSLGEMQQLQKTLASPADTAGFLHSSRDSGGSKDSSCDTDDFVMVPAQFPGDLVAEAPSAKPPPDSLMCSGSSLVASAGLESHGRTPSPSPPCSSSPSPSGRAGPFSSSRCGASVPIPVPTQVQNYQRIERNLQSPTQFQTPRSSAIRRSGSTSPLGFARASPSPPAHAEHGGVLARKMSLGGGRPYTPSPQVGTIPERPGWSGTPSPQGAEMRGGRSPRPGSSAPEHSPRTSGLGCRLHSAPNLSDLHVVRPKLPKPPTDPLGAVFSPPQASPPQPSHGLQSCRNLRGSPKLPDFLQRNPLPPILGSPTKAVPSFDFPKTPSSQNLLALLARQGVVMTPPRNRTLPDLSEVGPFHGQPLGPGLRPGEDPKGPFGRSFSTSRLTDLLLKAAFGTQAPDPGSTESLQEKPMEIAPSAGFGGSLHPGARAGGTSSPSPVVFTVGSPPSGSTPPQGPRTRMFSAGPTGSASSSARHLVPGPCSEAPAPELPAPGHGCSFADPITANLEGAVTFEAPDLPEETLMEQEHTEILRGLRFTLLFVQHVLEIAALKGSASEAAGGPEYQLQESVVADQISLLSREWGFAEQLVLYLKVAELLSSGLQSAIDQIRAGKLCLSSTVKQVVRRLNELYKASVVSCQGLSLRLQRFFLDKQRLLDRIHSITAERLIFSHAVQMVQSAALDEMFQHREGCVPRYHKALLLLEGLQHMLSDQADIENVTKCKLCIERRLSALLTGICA
# AlphaScreen intf = interferes with AlphaScreen TruHits signal in ASK1 counter-screen. AlphaScreen TruHits beads, signal interference counterscreen. shares compounds with ASK1 primary. IC50, µM. actives 20% (n = 220);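 active = IC50 of 10 µM or lower in the counterscreen; inactive = IC50 above 10 µM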;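 also: loss of AlphaScreen light from TruHits beads alone with no ASK1 enzyme present; potency of signal reduction so a low IC50 flags an assay artifact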
# * marks the source's active call; other numbers are inactive results; i = inactive; / = no result shown; ! = not confirmed by another sample.
SMILES,ASK1 primary,ULK1 inh,AlphaScreen intf
c1ccc(OCCNc2nc(N3CCN(Cc4ccc5c(c4)OCO5)CC3)nc3c2ncn3C2CCCCC2)cc1,38.7*,15.8,>20.1
c1cc(-n2cnc3c(Nc4ccc5c(c4)OCO5)nc(N4CCN(Cc5ccc6c(c5)OCO6)CC4)nc32)cs1,36.2*,11.8,>19.9
COc1ccc(CCNc2nc(Nc3nc4ccccc4n3C)nc3c2ncn3C(C)C)cc1,-1.3,-2.2,/
c1ccc(CN2CCC(Nc3nc(NCc4ccc5c(c4)OCO5)nc4c3ncn4-c3ccccc3)CC2)cc1,20.5,-35.9,/
CC(=O)Nc1ccc(Nc2nc(NCc3ccc4c(c3)OCO4)nc3c2ncn3C(C)C)cc1,15.1,8.3,/
COc1cccc(CNC(=O)c2cn(-c3cccc(OC)c3)c3cc(-c4cn[nH]c4)ccc23)c1,-19.4,-42.5,/
NC(Cc1cc(I)c(Oc2ccc(O)c(I)c2)c(I)c1)C(=O)O (stereo not given),/,-6.8,/
CCOc1cc(/C=N/N2C(=O)C3C(C2=O)C2C=CC3C23CC3)ccc1O (stereo not given),/,5.2,/
COc1ccc(-c2nc3ncnc(Nc4ccc(NC(C)=O)cc4)c3[nH]2)cn1,8.5,-6.7,/
COc1ccc(-c2cccc(C(=O)NCc3ccccc3)c2)cn1,-6.7,0.8,/
CN(C)[C@@H]1C(=O)C(C(=O)NCN2CCCC2)=C(O)[C@@]2(O)C(=O)C3=C(O)c4c(O)cccc4[C@@](C)(O)C3CC12 (stereo not given in full),/,27.7,/
Oc1ccc(CCNc2ncnc3nc(N4CCN(Cc5ccc6c(c5)OCO6)CC4)[nH]c23)cc1,41.2*,13.4,i
CCc1cc(-c2ccncc2)ccc1NC(=O)C1COc2ccccc2O1 (stereo not given),8.6,-4.0,/
COc1cc(N2CCOCC2)ccc1Nc1cc(-c2cnn(C)c2)c(Cl)cn1,-12.4,3.4,/
CCCNc1nc(Nc2ccc(N3CCOCC3)cc2)nc2c1ncn2C1CCCCC1,50.8*,17.4,>20.1
O=C(Cc1ccc2c(c1)OCO2)Nc1cc(Nc2ccccc2-c2ncn[nH]2)c(C(F)(F)F)cn1,-2.0,-17.6,/
CC(C)n1c(Nc2cccnc2)nc2c(NCCCN3CCCC3=O)ncnc21,9.4,6.5,/
FC(F)(F)c1cc(-c2ccnc(Nc3ccc(N4CCOCC4)cc3)n2)cc(N2CCOCC2)c1,45.3*,16.2,>19.2
Cc1cnc(Nc2ccccc2)nc1Nc1ccc(N2CCOCC2)cc1,28.1,29.5,/
c1ccc(-n2cnc3c(Nc4ccc(N5CCOCC5)cc4)nc(Nc4cccnc4)nc32)cc1,39.8*,11.4,>15.9
COc1ccc(CCNc2ccnc(Nc3cccc(N(C)C)c3)n2)cc1,38.0*,7.2,i
Cc1n[nH]c(C)c1-c1cc(F)cc(-c2ccnc(Nc3ccc(-n4cnc(N5CCOCC5)n4)cc3)n2)c1,48.5*,13.0,>19.2
CC(C)n1c(N2CCc3ccccc3C2)nc2c(Nc3ccccc3)ncnc21,8.0,18.1,/
Cc1ccc(-c2ncn(-c3ccc(Nc4nccc(-c5cc(F)cc(N(C)C)c5)n4)cc3)n2)cn1,-14.8,-24.8,/
c1cc(-n2cnc3c(NC4CC4)nc(Nc4ccc(N5CCOCC5)cc4)nc32)cs1,42.7*,24.8,>20.1
SMILES,ASK1 primary,ULK1 inh,AlphaScreen intf
c1cnc2ccc(Nc3nc4ncnc(Nc5ccc6c(c5)OCO6)c4[nH]3)cc2c1,25.3,6.9,/
O=C(NCCOc1ccccc1)c1ccnc(NCCN2CCOCC2)c1,-11.8,4.1,/
O=C(NC1CC1)c1cnc(Nc2ccncn2)s1,-4.2,2.7,/
CC(C)n1cnc2c(NC3CCN(Cc4ccccc4)CC3)nc(Nc3cccc(N(C)C)c3)nc21,35.8*,17.9,i
CCCNC(=O)c1cncc(-c2ccc(OC)cc2)c1,2.7,5.7,/
O=C1CCc2cc(S(=O)(=O)N3CCCNCC3)ccc2N1,-23.1,-7.8,/

# High-throughput results: PubChem BioAssay, The Scripps Research Institute Molecular Screening Center
